CHOP inhibitor – blocks CHOP induction under ER stress; CHO-K1 CHOP-promoter luciferase, tunicamycin-induced, 15-18 h; actives 3.8% (n = 220,000); inhibition, % at 10 µM;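 active = compounds that reduced the stress-induced luciferase reporter signal by more than about 70% of percent inhibition, limit read from the data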;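 also: 0% = tunicamycin plus vehicle and 100% = wells without tunicamycin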
L major viab – inhibitors of Leishmania major promastigote growth. Leishmania major promastigotes, resazurin fluorescence viability. inhibition, % at 10 µM. actives 9% (n = 200,000). AID 1063; in the data active = inhibition above about 50%;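 also: promastigotes grown with compound for 44 hours at 28 °C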
WT yeast gro inh – growth inhibition of WT yeast, mitochondrial fusion screen. mitochondrial fusion phenotypic screen, WT strain. inhibition, % at 10 µM. actives 2.1% (n = 190,000); in the data active = inhibition above about 58%; tested in S. cerevisiae
RAM inhibit – yeast RAM network inhibition. AID 868. actives 1.8% (n = 190,000). inhibition, % at 50 µM. S. cerevisiae dse1pr::URA3 reporter, 5-FOA growth OD615, 2 d; analog-sensitive cbk1-as2 kinase mutant strain;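 active = inhibition above a set limit, 3 SD over mean compound inhibition, cut at about 8.4% in these data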;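 also: 0% = DMSO-only wells with no growth and 100% = 10 µM 1-NA-PP1 full growth; inhibition rescues growth on 5-FOA so higher OD means more RAM inhibition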
* hit, by the source's call. Hits are enriched below; roughly 13% of the tested compounds scored in any of these assays.

CS(=O)(=O)c1cc([N+](=O)[O-])c(Sc2nc3ccccc3[nH]2)c([N+](=O)[O-])c1 was read as CHOP inhibitor 80*, L major viab 1, WT yeast gro inh 4 and RAM inhibit 0.
`O=C(O)CCn1nnc(-c2ccccc2)n1` gave CHOP inhibitor 25, L major viab -4, WT yeast gro inh -16 and RAM inhibit 1.
`CC(=O)OC1COC(OC2C(O)C(C)OC(OC3C(OC4CCC5(C)C(CCC6(C)C5CC=C5C7CC(C)(C)CCC7(C(=O)O)CCC56C)C4(C)CO)OCC(O)C3O)C2O)C(O)C1OC(C)=O` (centres undefined) gave CHOP inhibitor 92*, L major viab -13, WT yeast gro inh 1 and RAM inhibit 2.
Screening Cc1ccc(S(=O)(=O)Nc2ccccc2-c2ccccc2)cc1 returned CHOP inhibitor 29, L major viab 22, WT yeast gro inh 41 and RAM inhibit 3.
`Cc1oc(-c2cc3c(cc2Cl)OCO3)nc1CN1CCCC1c1ccc(F)cc1` (centres undefined) gave CHOP inhibitor 66, L major viab 16, WT yeast gro inh 37 and RAM inhibit 0.
For CCCCn1nnc(NC(=S)NC(=O)c2cccs2)n1 the results were CHOP inhibitor -20, L major viab -6, WT yeast gro inh 49 and RAM inhibit 1.
Cc1cc(/C=C2\NC(=S)NC2=O)c(C)n1-c1cccnc1 was read as CHOP inhibitor -8.
Cc1cccc(NC(=O)NC2CC3CCC(C2)N3Cc2ccco2)c1 (centres undefined) was read as CHOP inhibitor -8, L major viab 8, WT yeast gro inh -18 and RAM inhibit 1.
Nc1nc(Nc2ccccc2)nc(N2CCOCC2)c1[N+](=O)[O-] was read as CHOP inhibitor -5, L major viab -6, WT yeast gro inh 3 and RAM inhibit -1.
For CS(=O)(=O)NCc1ccc(C(=O)O)cc1 the results were CHOP inhibitor -9, L major viab 0, WT yeast gro inh -8 and RAM inhibit 3.
For Nc1ccccc1S(=O)(=O)NC1=NCCCCC1 the results were CHOP inhibitor 5, L major viab 6, WT yeast gro inh -2 and RAM inhibit -1.
For CC(C)(C)NCCCCOc1ccc(F)cc1 the results were CHOP inhibitor 6, L major viab 99*, WT yeast gro inh 8 and RAM inhibit 1.
`O=C(Nc1ccc(Cl)cn1)C1CCCN1S(=O)(=O)c1cccc2ccccc12` (centres undefined) gave CHOP inhibitor 34, L major viab 1, WT yeast gro inh 8 and RAM inhibit 3.
COC(=O)C1CCN(C2CC(=O)N(c3cc(C)cc(C)c3)C2=O)CC1 (centres undefined) was read as CHOP inhibitor 2, L major viab 7, WT yeast gro inh 3 and RAM inhibit 2.
CC(C)c1ccc(CNc2ccc(N3CCOCC3)cc2)cc1 was read as CHOP inhibitor -17, L major viab 81*, WT yeast gro inh 31 and RAM inhibit 2.
O=C(Nc1ccc(F)cc1)Nc1nnc(-c2ccncc2)s1 was read as CHOP inhibitor 47, L major viab 27, WT yeast gro inh -1 and RAM inhibit 1.
CCC(C)NCCOCCOc1ccc(Cl)cc1Br (centres undefined) was read as CHOP inhibitor 26, L major viab 96*, WT yeast gro inh 36 and RAM inhibit 1.
O=c1[nH]c(CSc2nc3ccccc3s2)nc2ccccc12 was read as CHOP inhibitor -13.
Screening O=C(Cn1c2[n+](c3ccccc31)CC(O)CS2)c1ccccc1 (centres undefined) returned CHOP inhibitor -19, L major viab -10, WT yeast gro inh -17 and RAM inhibit 1.
Screening CC1(C)Cc2ccccc2/C(=C/C(=O)N2CCCCCC2)N1 returned CHOP inhibitor 18, L major viab 29, WT yeast gro inh 11 and RAM inhibit 1.
`CCOc1ccc(NCc2nnc(SCc3ccc(Cl)cc3)n2-c2ccccc2)cc1` gave CHOP inhibitor 58, L major viab 24, WT yeast gro inh 60* and RAM inhibit 4.
`O=C(Nc1ccccc1)NC1(C(=O)NCc2ccc3c(c2)OCO3)CCCCC1` gave CHOP inhibitor 28, L major viab 58*, WT yeast gro inh 4 and RAM inhibit 4.
For Brc1cc2c(cc1Br)OCCOCCOCCOCCO2 the results were CHOP inhibitor 3, L major viab -7, WT yeast gro inh -14 and RAM inhibit -1.
CCOc1ccc(NC(=O)N(C2CCCCC2)C(C)c2cccnc2)cc1 (centres undefined) was read as CHOP inhibitor 34, L major viab 87*, WT yeast gro inh -6 and RAM inhibit 2.
For COc1cc(SC)ccc1C(=O)Nc1c(Cl)cncc1Cl the results were CHOP inhibitor 33, L major viab 95*, WT yeast gro inh 15 and RAM inhibit 2.
Screening COc1ccc(CNC(=O)c2cccnc2Sc2ccc(C)c(C)c2)cc1 returned CHOP inhibitor 23, L major viab -4, WT yeast gro inh -4 and RAM inhibit 9.3*.
`N#C/C(=C\c1cc2ccccc2nc1N1CCCCC1)C(N)=O` gave CHOP inhibitor 26, L major viab 76*, WT yeast gro inh 7 and RAM inhibit 1.
For O=C(NC1=NCCS1)c1ccc(Cl)c(S(=O)(=O)N2CCOCC2)c1 the results were CHOP inhibitor 1, L major viab 3, WT yeast gro inh 17 and RAM inhibit 3.
`Cc1cc(C)c(S(=O)(=O)N2CCN(c3ccc([N+](=O)[O-])c(-n4nc(C)cc4C)c3)CC2)c(C)c1` gave CHOP inhibitor 46, L major viab 59*, WT yeast gro inh 14 and RAM inhibit 6.
Screening COc1ccc(Nc2nc(C(=O)N3CCc4ccccc4C3)cs2)cc1 returned CHOP inhibitor 35, L major viab 14, WT yeast gro inh 75* and RAM inhibit 2.
`CCOc1ccc(N2C(=O)CC(Sc3nnnn3-c3ccccc3)C2=O)cc1` (centres undefined) gave CHOP inhibitor 108*, L major viab 1, WT yeast gro inh 59* and RAM inhibit 8.
Screening O=C1CC(SC(=NCc2ccc3c(c2)OCO3)Nc2ccccc2)C(=O)N1c1ccccc1 (centres undefined) returned CHOP inhibitor 28, L major viab 21, WT yeast gro inh 10 and RAM inhibit 0.
CCOc1ccccc1C1N=C(c2ccc(OC)cc2)CC(c2ccccc2O)N1 (centres undefined) was read as CHOP inhibitor 6, L major viab 51*, WT yeast gro inh 20 and RAM inhibit 1.
Cc1nc2ccccc2c2oc(C(=O)Nc3ccc4c(c3)OCCO4)cc12 was read as CHOP inhibitor -15, L major viab -4, WT yeast gro inh 0 and RAM inhibit 0.
For COc1ccc(C)cc1NC(=O)C1CCN(C(=O)Cc2ccccc2)CC1 the results were CHOP inhibitor 37, L major viab -2, WT yeast gro inh 15 and RAM inhibit 1.
Cc1ccc2nc(N/C(N)=N/S(=O)(=O)c3ccc([N+](=O)[O-])cc3)nc(C)c2c1 was read as CHOP inhibitor 28, L major viab 99*, WT yeast gro inh 3 and RAM inhibit 3.
Screening Cc1ccc(-c2cc(C(F)(F)F)n3ncc(C(=O)N4CCN(C)CC4)c3n2)cc1 returned CHOP inhibitor 6, L major viab 99*, WT yeast gro inh -6 and RAM inhibit -1.

Assay outcomes deposited in PubChem by several laboratories.
